Screening data as filed in PubChem.
Shown are actives, neighbours in structure and some others; about 2.5% of the full set was active somewhere.
LEDGF integ inh: blockers of LEDGF/p75-dependent integrase strand transfer – biochemical, TR-FRET, high throughput, primary screen; TR-FRET IN-LEDGF/p75 DNA integration, Eu/Cy5; inhibition, % at 3.7 µM; actives 0.64% (n = 370,000); AID 743269, 2014;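 active means inhibition above the screen-wide mean plus 3 SD, cut at about 13% in these data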;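 further: signal is the Cy5 over europium emission ratio at 671 and 618 nm; 0% = plate median of compound wells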
UHRF1 MBD2 ctr: UHRF1 methylated DNA binding inhibitors, primary screen, counter-screen for MBD2 inhibitor project, biochemical, TR-FRET, human UHRF1, single concentration | E3 ubiquitin-protein ligase UHRF1 (Homo sapiens), Q96T88 | UHRF1 binding to methylated oligo | inhibition, % at 4.4 µM | actives 0.75% (n = 370,000) | AID 687016, 2013;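 further: UHRF1 SRA domain binding a hemimethylated CpG hairpin DNA probe; 0% = median of test compound wells and 100% = reference inhibitor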
PRMT1 inh: PRMT1 methyltransferase inhibitors, primary screen, biochemical, fluorescence polarization. Protein arginine N-methyltransferase 1 (Homo sapiens), Q99873. AID 652257, 2013. actives 1.3% (n = 370,000). inhibition, % at 2.79 µM. recombinant PRMT1, activity-based probe fluorescence polarization;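 active means inhibition above about 21% made by adding two undisclosed values, limit read from the data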
MBD2 inh: inhibitors of MBD2 binding to methylated DNA, primary screen, biochemical, TR-FRET, DNA-binding domain, human; inhibition, % at 4.4 µM; AID 686964, 2013; actives 0.31% (n = 370,000); Methyl-CpG-binding domain protein 2 (Homo sapiens), Q9UBB5; MBD2 binding to methylated oligonucleotide; in the data active means inhibition above about 13%
Target sequence (Q9UBB5 whole entry, looked up, the tested form may be a part): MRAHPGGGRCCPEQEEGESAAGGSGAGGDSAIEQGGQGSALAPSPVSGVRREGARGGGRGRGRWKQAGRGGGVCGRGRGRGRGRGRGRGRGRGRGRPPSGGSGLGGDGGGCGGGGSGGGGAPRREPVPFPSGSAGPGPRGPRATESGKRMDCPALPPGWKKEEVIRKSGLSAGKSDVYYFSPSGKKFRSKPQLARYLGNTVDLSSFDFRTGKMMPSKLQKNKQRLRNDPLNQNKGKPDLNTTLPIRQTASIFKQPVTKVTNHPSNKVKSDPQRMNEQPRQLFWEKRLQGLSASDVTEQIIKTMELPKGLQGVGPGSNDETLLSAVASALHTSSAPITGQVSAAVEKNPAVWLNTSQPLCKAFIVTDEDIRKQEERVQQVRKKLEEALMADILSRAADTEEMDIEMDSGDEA
UHRF1 DNA bind: UHRF1 methylated DNA binding inhibitors, counter-screen for MBD2 inhibitor project, biochemical, TR-FRET, human UHRF1 | shares compounds with MBD2 inh | UHRF1 binding to methylated oligonucleotide | inhibition, % at 4.4 µM | actives 25% (n = 1,000) | AID 720530, 2013;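 further: UHRF1 SRA domain binding a labeled hemimethylated CpG hairpin DNA; 0% = vehicle only and 100% = reference inhibitor with vehicle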
MBD2 DBD conf: inhibitors of MBD2 binding to methylated DNA, confirmation, biochemical, TR-FRET, DNA-binding domain, human; shares compounds with MBD2 inh; TR-FRET MBD2-DBD binding to methylated oligonucleotide; inhibition, % at 4.4 µM; actives 26% (n = 1,000); AID 720531, 2013; in the data active means inhibition above about 14%
* = called active by the depositor; / = not tested or not shown. Unless noted, no stated cut-off is given here; in the data, active means inhibition above about 21%; inactive means the rest.

SMILES	LEDGF integ inh	UHRF1 MBD2 ctr	PRMT1 inh	MBD2 inh	UHRF1 DNA bind	MBD2 DBD conf
C#CCOCCOCCOCCNc1nc(N2CCN(C(=O)[C@H](CCCCN)n3cc([C@@H](N)C(C)CC)nn3)CC2)nc(N2CCN(C(=O)[C@H](CCCCN)n3cc([C@@H](N)C(C)CC)nn3)CC2)n1 (some centres not stated)	1.7	16.4	11.3	15.7*	5.6	3.0
CCC(NC(=O)c1ccc2c(c1)c(C)c(C)n2Cc1ccc(Cl)cc1)c1ccccc1 (configuration not stated)	-1.8	0.8	3.3	6.4	/	/
CCCN(C(=O)c1cc2c(s1)CCC2)c1c(N)n(Cc2ccccc2)c(=O)[nH]c1=O	3.8	11.1	2.2	13.4*	13.9	17.7*
COc1ccc(NC(=O)c2noc3c2CCC3)cc1	4.6	31.1*	4.4	13.4*	17.4	7.6
Cc1ccc(NC(=O)CN(C)C(=O)c2cccc(-n3cccc3)c2)cc1	1.8	76.8*	-4.1	36.0*	66.1*	47.3*
COCCn1c(=N)c(C(=O)NCCc2ccc(OC)cc2)cc2c(=O)n3cccc(C)c3nc21	1.7	0.4	-1.2	-10.7	/	/
CCC(=O)OCCNc1cc(SCCC(=O)OC)c2nonc2c1[N+](=O)[O-]	1.4	-9.2	11.2	-11.1	/	/
Cc1ccc2nc(C(C)(C)C)c(Cc3ccccc3C(F)(F)F)n2c1	0.2	21.0*	8.5	14.9*	8.1	6.5
CC1CCCN(S(=O)(=O)c2cc(C(=O)NCCc3ccc(S(N)(=O)=O)cc3)ccc2Cl)C1 (configuration not stated)	-7.8	4.5	4.3	4.2	/	/
Cc1ccc([C@@H]2C[C@H]3[C@@H](CN2S(=O)(=O)c2ccc(C)cc2)C(=O)C[C@@H](c2ccccc2F)N3S(=O)(=O)c2ccc(C)cc2)cc1	5.5	26.9*	4.8	14.7*	3.0	2.7
CCNC(=O)C1(C)CCN(Cc2ccc(OC(F)(F)F)cc2)C1 (configuration not stated)	0.1	0.7	-2.8	29.1*	11.1	6.3
O=C1N[C@@H](Cc2ccccc2)COC(=O)[C@@H](Cc2ccc(F)cc2)CC/C=C/C[C@H]1CC(=O)N(CCO)Cc1ccccc1	-0.8	0.0	-1.1	15.4*	4.7	5.9
O=C(CCc1ccccc1)N[C@H]1[C@H](OCc2ccccc2)CCC[C@@]12C(=O)N(Cc1ccccc1)c1ccc(-c3ccsc3)cc12	1.6	17.1	7.3	15.3*	14.7	8.5
C=C(C)Cc1c(C)nc(-c2ccccc2)[nH]c1=O	0.7	0.1	0.8	1.1	/	/
CC1(C(=O)NS(=O)(=O)c2ccc(Cl)s2)CCN1C(=O)C1(c2ccc(Cl)cc2)CCC1 (configuration not stated)	-0.7	-1.5	-3.3	-1.6	/	/
CCCCCCOC(=O)Cc1c(C)nc(-c2ccccc2)[nH]c1=O	-3.6	14.6	1.1	13.4*	3.3	2.3
O=C1CC(=O)N(Cc2cccs2)C(=O)N1	0.8	-1.5	11.2	2.9	/	/
CC(=O)OCCNc1cc(N2CCN(C)CC2)c2noc3c2c1C(=O)c1ccccc1-3	-5.6	36.3*	3.1	20.0*	25.3*	11.1
CCCc1ccc(C(=O)NNC(=O)c2ccc(Br)cc2)cc1	2.1	1.9	-1.7	14.6*	7.9	9.9
C[C@]12CCC[C@H](O1)c1c(cc3c(c1O)C(=O)c1c(O)cc(O)cc1C3=O)O2	-3.1	-0.5	1.2	-1.7	/	/
CC(C)CC1NC(=O)c2cccnc2-n2c1nc1cc(F)ccc1c2=O (configuration not stated)	-3.6	-0.8	-0.6	-5.6	/	/
Nc1ncnc2oc(-c3ccco3)c(-c3ccco3)c12	86.0*	92.3*	60.5*	80.8*	52.7*	39.2*
CN(Cc1ccc(Cl)cc1)C(=O)c1ccc(S(=O)(=O)NCc2ccco2)cc1	-5.8	4.7	7.7	36.9*	5.5	1.5
CCOc1ccc(N(CC(=O)NC2CCC(C)CC2)S(=O)(=O)c2c(C)noc2C)cc1 (configuration not stated)	2.4	17.1	-3.3	-2.0	/	/
O=C(O)CCCCC1CCSS1 (configuration not stated)	0.7	48.1*	2.8	22.4*	36.4*	15.8*
SMILES	LEDGF integ inh	UHRF1 MBD2 ctr	PRMT1 inh	MBD2 inh	UHRF1 DNA bind	MBD2 DBD conf
COc1cccc(-c2cc(C(=O)NC3CCCC3)no2)c1	-2.5	0.9	-3.6	16.3*	3.2	2.5
Cc1c(C)n(CCN(C)C)c2ccc(C(=O)OCCN(C)C)cc12	0.6	15.4	-0.7	13.4*	23.5*	11.4
CCOc1ccc(Cl)cc1-c1cc(C(=O)Nc2ccc(Br)cc2)[nH]n1	0.2	-0.6	-1.1	-2.0	/	/
CCN(CC)S(=O)(=O)c1ccc(N2CCOCC2)c(NC(=O)c2ccc(C#N)cc2)c1	-0.3	25.0*	6.8	14.2*	9.1	5.0
C[C@@H]1CN([C@@H](C)CO)C(=O)c2c(c3ccccc3n2C)-c2ccccc2CO[C@H]1CN(C)C(=O)[C@H](Cc1ccccc1)N(C)C	-0.9	0.7	1.8	-2.6	/	/
CN(C)CCN1CCN(C(c2cc3ccccc3o2)c2nnnn2C(C)(C)C)CC1 (configuration not stated)	0.3	-1.2	-1.5	2.6	/	/
O=C(/C=C/c1ccc(O)c([N+](=O)[O-])c1)c1ccc2ccccc2c1	2.7	-0.3	-2.0	43.9*	3.6	-0.9
COc1ccc(-c2cc(-c3ccccc3)c(C#N)c(=S)[nH]2)cc1	-5.3	2.2	8.6	21.1*	6.9	3.5
C#CCOCCOCCOCCNc1nc(N2CCN(C(=O)[C@H]([C@@H](C)CC)n3cc(CCC(=O)O)nn3)CC2)nc(N2CCN(C(=O)[C@H](CCCCN)n3cc(CCCC)nn3)CC2)n1	2.1	9.7	3.2	24.6*	8.9	6.6
O=C(NC1CCCCC1)C(c1ccnc2ccccc12)n1c(=O)c(-c2ccccc2)nc2ccccc21 (configuration not stated)	1.0	3.0	-0.7	1.7	/	/
COc1ccc(-c2nnn(CCC(=O)O)n2)cc1	1.3	-1.2	2.7	36.0*	7.1	4.2
O=C(CCc1ccccc1)N[C@H]1[C@@H](OC(=O)c2cccnc2)CCC[C@]12C(=O)N(Cc1ccccc1)c1ccccc12	3.4	18.2	3.3	17.1*	9.2	7.9
CC(=O)NN1C(=O)c2ccccc2NC1c1ccoc1 (configuration not stated)	3.8	0.2	2.5	3.4	/	/
